Target: FH
Experiment: pooled miR-30 sensor sort-seq; sequence = guide strand
Conditions: shRNA
Note: reference of the scale not given here.

| Sequence | sensor-assay potency score (higher = more potent) |
| --- | --- |
| TTCTATTGCAGCAGCAATGTGC | -0.565 |
| TTCTGTCACACCTCCAATCTTA | -0.00125 |
| TTACTTGTTGAACATAACCACT | -1.14 |

Target: FIGF
Experiment: as above
Conditions: shRNA

| Sequence | sensor-assay potency score (higher = more potent) |
| --- | --- |
| TACAGACACACTCGCAACGATC | -1.17 |
| TTGGCAAGCACTTACAACCTGT | -0.889 |
| TTCTTTGCCATTCTTCATCTAT | -0.386 |
| TAGTGTTTCAATGTCATAGAAA | -1.28 |
| TGTTTTACAGACACACTCGCAA | 0.505 |
| TAGAAGACATCCATCAATGAAC | -1.15 |
| TTCTTCATCTATAACTTTTAGT | -0.323 |
| TAGAAAGTTGCCGCAAACCTAG | -0.566 |
| TTACAGACACACTCGCAACGAT | -0.443 |
| TGATCTGCTGTTCAGATCGTTC | -1.69 |
| TAATCAGTCATATGACACCTGC | -0.697 |
| AAACTTTTGAGCCTCAGCCTGC | -0.913 |
| TTGCACTCAAAGCAACTGCAGT | -1.07 |
| TAATTGAGTATGGATGGCGGGG | -0.582 |
| TAGCATGTCAATAGGACAGAGT | -0.483 |
| TTCATCTATAACTTTTAGTGTT | -0.356 |
| TCATCTATAACTTTTAGTGTTT | -1.04 |
| TTTGTTGCTATCCCATAGCATG | -1.38 |
| TTACATTTGTTGCTATCCCATA | -0.837 |
| TTCTGCATAAAAAAGAATCAGA | -0.887 |
| TTGGTCTGGATTCACTGTGGTG | -0.724 |
| TGCAACAGCCACCACATCGGAA | -0.975 |
| ATCTTCGTCAAACATCATGTGT | -0.944 |
| TTTTTTTTTAACACCTGGGAAA | -1.2 |

Target: FILIP1L
Experiment: as above
Conditions: shRNA

| Sequence | sensor-assay potency score (higher = more potent) |
| --- | --- |
| TAATTTGTGATTGTCGAGGAAG | -0.722 |
| TTACTCTGTAACGTCTCCCTTT | -0.579 |
| TTTTTCAACATATTAACTCTTG | -0.558 |
| TTTTTCCACAACTTTGTCCAAC | -1.3 |
| TTTTTCTTTTATATCTTGCAGC | -0.415 |
| TTGCTGTTCATCCACCACCATC | -1.76 |
| TTAGAGAACCACAAGACTCTGG | 0.224 |
| TTGAGTTCGGTTATCCTGCAGT | -0.337 |
| TATAGTTCATGCACAAACCTTC | -0.0966 |
| TTTTCTGCTAACTTGTACTTAG | -0.314 |
| TTCTTGATCAATTAGCTTCTTT | 0.000192 |
| TTGTCTACTGCTTCTGTCTGAA | 0.143 |
